Assay outcomes deposited in PubChem BioAssay by National Center for Advancing Translational Sciences (NCATS).
Sampled rows, rich in hits. Any-hit rate of the full collection: about 7.9%.
HT1080 IDH1KD tx: qHTS for induction of synthetic lethality in tumor cells producing 2HG: qHTS for the HT-1080-IDH1KD cell line; HT-1080 IDH1 knockdown viability, ATP luminescence, 48 h; Potency, µM (top dose mostly 46.1 µM), for inactives: at the highest dose activity, negative = toxicity, actives largely listed as cytotoxic; 360,000 tested, 2% active;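 also: 0% = DMSO wells and -100% = cell-free medium wells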
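After a 2 h attachment period, IDH1KD HT-1080 cells took pin-transferred compound for 48 h at 37 °C; ATP-based luminescence after 10 min room-temperature reagent incubation reported viability.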
MCF10A rereplic: A quantitative high throughput screen for small molecules that induce DNA re-replication in MCF 10a normal breast cells | MCF 10A DNA re-replication, Hoechst nuclear intensity, 48 h | Potency, µM (top dose mostly 46.1 µM), inactives show at the highest dose activity, positive = re-replication, usual class: activators | 350,000 tested, 2.9% active | AID 624296, 2012; also: % of control where 0% means no effect; nearly all actives have a fitted effect of over 50% in size
KB-3-1 tox: qHTS assay for MDR1-selective chemotherapeutics: Primary screen using the parental adenocarcinoma cell KB-3-1; KB-3-1 viability, CellTiter-Glo ATP luminescence, 72 h; Potency, µM (highest dose often 46.1 µM), usual class: cytotoxic; 400,000 tested, 1.4% active; AID 1347075, 2019; also: % is scaled to controls: 0 for no effect and ±100 for the full control effect; nearly all actives have a fitted effect of over 60% in size
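Cytotoxicity in the drug-sensitive parental line KB-3-1 was scored as loss of CellTiter-Glo luminescence following 72 h incubation with compound. Values come from curve fitting of normalized concentration-response data.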
SW480 rerep: A quantitative high throughput screen for small molecules that induce DNA re-replication in SW480 colon adenocarcinoma cells | SW480 DNA re-replication, Hoechst DNA content imaging, 48 h | 340,000 tested, 1.8% active | Potency, µM (doses to about 46.1 µM), without a hit: at the highest dose re-replication activation, most hits filed as activators; also: % of control where 0% means no effect; nearly all actives have a fitted effect of over 55% in size
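Readout is total intensity of Hoechst-stained nuclei, excited at 405 nm and collected at 500-530 nm. Compound treatment lasted 48 hr at 37 C in 5% CO2 before staining.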
KB-V1 cytotox: qHTS assay for MDR1-selective chemotherapeutics: Primary screen using the drug-selected MDR subline cells KB-V1; 400,000 tested, 3.4% active; Potency, µM (doses to about 46.1 µM), actives largely listed as cytotoxic; KB-V1 MDR cells viability, CellTiter-Glo, 72 h; AID 1347076, 2019; also: % is scaled to controls: 0 for no effect and ±100 for the full control effect; nearly all actives have a fitted effect of over 60% in size
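Readout: CellTiter-Glo luminescence, 10 min after addition. Cells: KB-V1 MDR subline, 72 h at 37 degrees C with compound. Analysis: corrected, normalized data fitted to concentration-effect curves.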
HT1080NT lethal: qHTS for induction of synthetic lethality in tumor cells producing 2HG: qHTS for the HT-1080-NT fibrosarcoma cell line; AID 686970, 2013; 360,000 tested, 1.6% active; HT-1080-NT fibrosarcoma viability, CellTiter-Glo ATP luminescence, 48 h; Potency, µM (doses to about 46.1 µM), for the others: top-dose activity, negative = less viability, hits mostly cytotoxic;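 also: NT is the 2HG producing partner of a matched IDH1 knockdown line; 0% = DMSO-treated cells and -100% = media-only wells without cells; nearly all actives have a fitted effect of over 55% in size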
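Fibrosarcoma NT cells, 750 per well in 5% FBS RPMI, were exposed to compound for 48 hours. Viability: CellTiter-Glo luminescence.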
Active calls of the source: *. Calls follow the shape of the dose curve; as a rule, active = well fitted curve in the direction sought with a large enough effect; inconclusive = small, poorly fitted or top-dose-only effect, or another doubt; inactive = no such curve, though single readings can be large; an effect the other way counts as inactive or inconclusive. Potency is read from the fitted curve at half-maximal effect.

How did N/C(Cc1ccc([N+](=O)[O-])cc1)=N\OC(=O)c1cccc(Br)c1 do in these assays?
HT1080 IDH1KD tx: 7.0%; MCF10A rereplic: inconclusive; KB-3-1 tox: inactive; SW480 rerep: 11.6µM*; KB-V1 cytotox: inactive; HT1080NT lethal: 0.5%

How did Cc1ccc(CC(=O)Nc2c(C(=O)N3CCN(c4ccccc4F)CC3)oc3ccccc23)cc1 do in these assays?
KB-3-1 tox: inactive; KB-V1 cytotox: inactive

What do the screens show for `Clc1ccc(/C=C/c2nc3ccccc3[nH]2)cc1`?
HT1080 IDH1KD tx: inconclusive; MCF10A rereplic: inconclusive; KB-3-1 tox: inconclusive; SW480 rerep: -4.3%; KB-V1 cytotox: inactive; HT1080NT lethal: -25.0%

How did CCc1cc(OCCN(C)C)ccc1Cl do in these assays?
HT1080 IDH1KD tx: -2.1%; MCF10A rereplic: -0.4%; KB-3-1 tox: inactive; SW480 rerep: -1.3%; KB-V1 cytotox: inactive; HT1080NT lethal: 9.3%

How did COc1ccc2c(c1)c1nnc(SC(C)C)nc1n2C do in these assays?
HT1080 IDH1KD tx: -2.7%; HT1080NT lethal: 3.4%

How did N#Cc1cc2c(nc1SCC(=O)Nc1nccs1)CCCCC2 do in these assays?
HT1080 IDH1KD tx: inconclusive; MCF10A rereplic: 3.66µM*; KB-3-1 tox: inactive; SW480 rerep: 13.3%; KB-V1 cytotox: inactive; HT1080NT lethal: inconclusive

Results for CC1Cc2ccccc2N1C(=O)c1cc2c(=O)n3ccccc3nc2n1C (centres undefined) ?
HT1080 IDH1KD tx: 10.8%; MCF10A rereplic: inconclusive; KB-3-1 tox: inconclusive; SW480 rerep: 14.3%; KB-V1 cytotox: 5.8µM*; HT1080NT lethal: -18.3%

What do the screens show for `CCC(=O)Nc1cc(-c2nn3c(C)nnc3s2)ccc1C`?
HT1080 IDH1KD tx: 15.5%; MCF10A rereplic: 0.1%; KB-3-1 tox: inactive; SW480 rerep: -6.4%; KB-V1 cytotox: inactive; HT1080NT lethal: 11.8%

Results for COc1ccc(NC(=O)CCc2ccccc2)cc1S(=O)(=O)N1CCCCC1 ?
HT1080 IDH1KD tx: 0.1%; MCF10A rereplic: 5.3%; KB-3-1 tox: inconclusive; SW480 rerep: -2.2%; KB-V1 cytotox: 5.17µM*; HT1080NT lethal: -1.6%

Results for CCCCN(CC)S(=O)(=O)N1CCC(C(=O)NCc2ccc(F)cc2)CC1 ?
HT1080 IDH1KD tx: 6.2%; MCF10A rereplic: -12.6%; KB-3-1 tox: inactive; SW480 rerep: 8.1%; KB-V1 cytotox: 16.4µM*; HT1080NT lethal: -1.4%

What do the screens show for `CCC1(CC)SC(N)=NC1=O`?
HT1080 IDH1KD tx: 5.2%; MCF10A rereplic: -1.5%; KB-3-1 tox: inactive; SW480 rerep: -0.5%; KB-V1 cytotox: inactive; HT1080NT lethal: 9.2%

Results for COc1ccc(OC)c(C2=Nn3c(nnc3-c3cc(OC)c(OC)c(OC)c3)SC2)c1 ?
HT1080 IDH1KD tx: inconclusive; MCF10A rereplic: -1.5%; KB-3-1 tox: inactive; SW480 rerep: 23.5%; KB-V1 cytotox: 1.3µM*; HT1080NT lethal: inconclusive

Results for CCn1cc(CNC(=O)CCSc2nc(-c3ccco3)cc(C(F)(F)F)n2)cn1 ?
HT1080 IDH1KD tx: -16.0%; MCF10A rereplic: inconclusive; KB-3-1 tox: inconclusive; SW480 rerep: inconclusive; KB-V1 cytotox: 4.61µM*; HT1080NT lethal: -18.6%

Results for CN(CC(=O)Nc1cccc(F)c1)C(=O)c1cc(-c2ccccc2)nc2ccccc12 ?
HT1080 IDH1KD tx: -12.5%; MCF10A rereplic: inconclusive; KB-3-1 tox: inactive; SW480 rerep: 21.5%; KB-V1 cytotox: inconclusive; HT1080NT lethal: -8.6%

What do the screens show for `O=C(NCc1ccncc1)c1ccc(Oc2ccccc2)cc1`?
HT1080 IDH1KD tx: -26.8%; MCF10A rereplic: 1.7%; KB-3-1 tox: inconclusive; SW480 rerep: 2.3%; KB-V1 cytotox: inconclusive; HT1080NT lethal: -21.1%

How did COc1ccc(N=C2SCC(c3ccccc3)=NN2C)cc1 do in these assays?
HT1080 IDH1KD tx: -5.6%; MCF10A rereplic: -1.3%; KB-3-1 tox: inactive; SW480 rerep: -6.1%; KB-V1 cytotox: inactive; HT1080NT lethal: -8.1%

Results for CCOC(=O)c1c(NC(=O)c2ccc(OC)cc2)sc2c1CCCCC2 ?
KB-3-1 tox: inactive; KB-V1 cytotox: inactive

Results for O=C(C[n+]1cccc2cccc(O)c21)c1ccc2ccccc2c1 ?
KB-3-1 tox: inactive; KB-V1 cytotox: inactive

What do the screens show for `Cc1cccc(C(=O)OCc2cc(=O)n3ccsc3n2)c1`?
KB-3-1 tox: inactive; KB-V1 cytotox: inactive

How did CC1(C)CC(NC(=O)c2coc(=O)c(Br)c2)CC(C)(C)N1 do in these assays?
HT1080 IDH1KD tx: 4.9%; MCF10A rereplic: 18.4µM*; KB-3-1 tox: 16.4µM*; SW480 rerep: inconclusive; KB-V1 cytotox: inactive; HT1080NT lethal: 10.2%

Results for CCc1ccc(N2CC(C(=O)N3CCN(c4ccc([N+](=O)[O-])cc4)CC3)CC2=O)cc1 (centres undefined) ?
HT1080 IDH1KD tx: 1.5%; KB-3-1 tox: inactive; KB-V1 cytotox: inactive; HT1080NT lethal: -0.5%

Results for O=C(N/N=C/c1cccs1)c1cccc(S(=O)(=O)Nc2ccc(Cl)cc2)c1 ?
HT1080 IDH1KD tx: 16.4µM*; MCF10A rereplic: 5.4%; KB-3-1 tox: inactive; SW480 rerep: -26.8%; KB-V1 cytotox: inactive; HT1080NT lethal: 11.6µM*

How did Cn1cccc1C(=O)OCC(=O)Nc1sccc1C#N do in these assays?
HT1080 IDH1KD tx: 13.4%; MCF10A rereplic: 0.4%; KB-3-1 tox: inconclusive; SW480 rerep: 0.5%; KB-V1 cytotox: 16.4µM*; HT1080NT lethal: 8.3%

What do the screens show for `CCN1C(=O)C(CC(=O)Nc2ccc(F)cc2)N(CCCN2CCN(c3ccc(F)cc3)CC2)C1=S` (centres undefined)?
HT1080 IDH1KD tx: inconclusive; MCF10A rereplic: inconclusive; KB-3-1 tox: inactive; SW480 rerep: 13.2%; KB-V1 cytotox: inconclusive; HT1080NT lethal: 29.1µM*

What do the screens show for `C=CCn1c(SCc2ccccc2Cl)nnc1-c1sc2nc(C)cc(C)c2c1N`?
HT1080 IDH1KD tx: 11.7%; MCF10A rereplic: 10.3µM*; KB-3-1 tox: inactive; SW480 rerep: 18.4µM*; KB-V1 cytotox: inactive; HT1080NT lethal: inconclusive
